Assay results from PubChem BioAssay (NCATS).
Results filed as inconclusive are left out. Where a call stands in place of a potency, no number is given. Activity calls are given as the source filed them. Calls follow the shape of the dose curve; as a rule, active = well fitted inhibition curve with a large enough effect; inconclusive = small, poorly fitted or top-dose-only effect; inactive = no such curve, though single readings can be large or run the other way.

molecular target: Retinaldehyde dehydrogenase 3 (Homo sapiens) (UniProt P47895); experiment: qHTS for Inhibitors of the Aldehyde Dehydrogenase Family (ALDH1A3) Primary screen (AID 2061315); conditions: ALDH inhibition qHTS; series mostly up to 56 µM

Structure (SMILES) | Potency
CCC1(CC)CCN(C(=O)CC(c2ccc3c(c2)OCO3)c2c(O)cc(OC)cc2OC)C1 (stereo not given) | inactive
Cc1ccc(OCCn2c(CCNC(=O)c3ccc(C(F)(F)F)cc3)nc3ccccc32)cc1 | inactive
Cc1ccc(-c2ccc(=O)n(CCNCCc3ccccc3)n2)cc1 | inactive
CCCCn1cnc2cc(C(=O)N3CCCCC3)ccc21 | inactive
Cc1ccc(S(=O)(=O)Nc2ccc(C(=O)Nc3nc(-c4ccccc4)cs3)c(Cl)c2)cc1 | inactive
COc1ccc(C(=O)O[C@H]2C=COC=C3C=C4C(=O)N(C)C(=S)C(=O)N4[C@@H]32)cc1Oc1cc(C=O)ccc1O | inactive
Cc1ccc(S(=O)(=O)Nc2ccc(C(=O)Nc3nc(-c4ccccc4)cs3)cc2Cl)cc1 | inactive
CNc1oc(-c2cccs2)nc1C#N | inactive
Cc1ccc(OCCn2c(CCNC(=O)c3cccc(C)c3)nc3ccccc32)cc1 | inactive
N#Cc1c(-c2ccc(OCCOCCOCCNC(=O)CCCC[C@@H]3SC[C@@H]4NC(=O)N[C@@H]43)cc2)no[n+]1[O-] | inactive
O=C(Nc1ccc(Cl)c([N+](=O)[O-])c1)Nc1cccc(-c2ccncc2)n1 | inactive
O=C(Cn1cc(CN(Cc2ccccc2)Cc2ccccc2)nn1)Nc1cc(C(F)(F)F)ccc1Cl | inactive
O=C(Cc1ccccc1)Nc1sc2c(c1C(=O)Nc1ccc(Cl)cc1)CCOC2 | inactive
O=S(=O)(c1cccc(O)c1)N1CCN(S(=O)(=O)c2c(F)cccc2F)CC1 | inactive
Cc1ccc(NS(=O)(=O)c2cc3c(cc2Br)NC(=O)CO3)cc1C | inactive
